According to PubChem BioAssay (NCATS):
Records with an inconclusive call do not appear. Active and inactive are the calls of the source. The call rests on the fitted dose curve; in most records, active means well fitted cell-killing curve with a large enough effect; inconclusive means small, poorly fitted or top-dose-only effect, or effect the other way; inactive means flat fitted curve, though single readings scatter. Where a SMILES comes first, the peptide text is derived from it.

Columns and labels:
Assay in all cases: Primary qHTS to identify gynecologic anti-cancer compounds using libraries of approved drugs and bioactive compounds (AID 1345084); further: nearly all actives have a fitted effect of over 55% in size
C33A = details: Gynecologic cancer cell panel viability, ATPlite luminescence, 48 h; series mostly up to 57.5 µM
Method in brief: (§1)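 Five-concentration response, 48 h; readout is ATP-driven luciferase luminescence.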

CAOV3 = details: Gynecologic cancer cell panel viability, ATPlite luminescence, 48 h; series mostly up to 57.5 µM
Method in brief: as §1

CASKI = details: Gynecologic cancer cell panel viability, ATPlite luminescence, 48 h; series mostly up to 57.5 µM
Method in brief: as §1

Es-2 = details: Gynecologic cancer cell panel viability, ATPlite luminescence, 48 h; series mostly up to 57.5 µM
Method in brief: as §1

HeLa = details: Gynecologic cancer cell panel viability, ATPlite luminescence, 48 h; series mostly up to 57.5 µM
Method in brief: as §1

Hek293T = details: Gynecologic cancer cell panel viability, ATPlite luminescence, 48 h, control line for the selectivity index; series mostly up to 57.5 µM
Method in brief: as §1

JEG-3 = details: Gynecologic cancer cell panel viability, ATPlite luminescence, 48 h; series mostly up to 57.5 µM
Method in brief: as §1

OV90 = details: Gynecologic cancer cell panel viability, ATPlite luminescence, 48 h; series mostly up to 57.5 µM
Method in brief: as §1

PA-1 = details: Gynecologic cancer cell panel viability, ATPlite luminescence, 48 h; series mostly up to 57.5 µM
Method in brief: as §1

SKOV3 = details: Gynecologic cancer cell panel viability, ATPlite luminescence, 48 h; series mostly up to 57.5 µM
Method in brief: as §1

Tov-21-G = details: Gynecologic cancer cell panel viability, ATPlite luminescence, 48 h; series mostly up to 57.5 µM
Method in brief: as §1

Tov112D = details: Gynecologic cancer cell panel viability, ATPlite luminescence, 48 h; series mostly up to 57.5 µM
Method in brief: as §1
On the % scale 0 is the no-effect control and ±100 the full control effect.

C[C@@H]1O[C@@H](O[C@H]2[C@H](Oc3cc(O)c(C(=O)CCc4ccc(O)cc4)c(O)c3)O[C@H](CO)[C@@H](O)[C@@H]2O)[C@H](O)[C@H](O)[C@H]1O
inactive: Potency (C33A) | Potency (CAOV3) | outcome (CASKI) | Potency (Es-2) | Potency (HeLa) | Potency (Hek293T) | Potency (JEG-3) | Potency (OV90) | Potency (PA-1) | Potency (SKOV3) | Potency (Tov-21-G) | Potency (Tov112D)

C[C@]1(OC(=O)/C=C\c2ccc(O)cc2)C[C@@H](O)[C@]2(O)C=CO[C@@H](O[C@@H]3O[C@H](CO)[C@@H](O)[C@H](O)[C@H]3O)C12 (stereo partly specified)
inactive: Potency (C33A) | Potency (CAOV3) | outcome (CASKI) | Potency (Es-2) | Potency (HeLa) | Potency (Hek293T) | Potency (JEG-3) | Potency (OV90) | Potency (PA-1) | Potency (SKOV3) | Potency (Tov-21-G) | Potency (Tov112D)

COc1c(C)c(OCC(O)C(C)(C)O)cc2c1CNC2=O (stereo unspecified)
inactive: Potency (C33A) | Potency (CAOV3) | outcome (CASKI) | Potency (Es-2) | Potency (HeLa) | Potency (Hek293T) | Potency (JEG-3) | Potency (OV90) | Potency (PA-1) | Potency (SKOV3) | Potency (Tov-21-G) | Potency (Tov112D)

C=C(COC(=O)CC(C)C)C1Cc2cc(C(C)=O)ccc2O1 (stereo unspecified)
inactive: Potency (C33A) | Potency (CAOV3) | outcome (CASKI) | Potency (Es-2) | Potency (HeLa) | Potency (Hek293T) | Potency (JEG-3) | Potency (OV90) | Potency (PA-1) | Potency (SKOV3) | Potency (Tov-21-G) | Potency (Tov112D)

COc1ccc(S(=O)(=O)Nc2nc(-c3cccc([N+](=O)[O-])c3)cs2)cc1OC
inactive: Potency (C33A) | Potency (CAOV3) | outcome (CASKI) | Potency (Es-2) | Potency (HeLa) | Potency (Hek293T) | Potency (JEG-3) | Potency (OV90) | Potency (PA-1) | Potency (SKOV3) | Potency (Tov-21-G) | Potency (Tov112D)

C/C=C/C=C/C1=C2C(=O)C3(C)C4C(C(=O)CC(O)/C=C/C)=C(O1)C1(C)C2C2(C)OC1(O)C4(C)OC23O (stereo unspecified)
inactive: Potency (C33A) | Potency (CAOV3) | outcome (CASKI) | Potency (Es-2) | Potency (HeLa) | Potency (Hek293T) | Potency (JEG-3) | Potency (OV90) | Potency (PA-1) | Potency (SKOV3) | Potency (Tov-21-G) | Potency (Tov112D)

CSCC[C@H](NC(=O)[C@H](CO)NC(=O)[C@H](CCC(=O)O)NC(C)=O)C(=O)N[C@H](C=O)CC(=O)O (Ac-ESMD-aldehyde)
inactive: activity change, negative = cytotoxicity (C33A) 13.1% [at 11.6 µM] | activity change, negative = cytotoxicity (CAOV3) 15.6% [at 11.6 µM] | activity change, negative = cytotoxicity (CASKI) 18.4% [at 11.6 µM] | activity change, negative = cytotoxicity (Es-2) 5.54% [at 11.6 µM] | activity change, negative = cytotoxicity (HeLa) 13.1% [at 11.6 µM] | activity change, negative = cytotoxicity (Hek293T) 8.08% [at 11.6 µM] | activity change, negative = cytotoxicity (JEG-3) 19.7% [at 11.6 µM] | activity change, negative = cytotoxicity (OV90) -2.74% [at 11.6 µM] | activity change, negative = cytotoxicity (PA-1) -0.0533% [at 11.6 µM] | activity change, negative = cytotoxicity (SKOV3) 3.55% [at 11.6 µM] | activity change, negative = cytotoxicity (Tov-21-G) -0.444% [at 11.6 µM] | activity change, negative = cytotoxicity (Tov112D) 6.37% [at 11.6 µM]

C=C(CC/C=C(\C)C(=O)O)C1(O)CC=C(C)CC1 (stereo unspecified)
inactive: Potency (C33A) | Potency (CAOV3) | outcome (CASKI) | Potency (Es-2) | Potency (HeLa) | Potency (Hek293T) | Potency (JEG-3) | Potency (OV90) | Potency (PA-1) | Potency (SKOV3) | Potency (Tov-21-G) | Potency (Tov112D)

CC/C=C\[C@H](O)[C@H](O)C1=C(C)C(=O)[C@]2(O1)C(=O)N[C@@](O)(C(=O)c1ccccc1)[C@@H]2O
inactive: Potency (C33A) | Potency (CAOV3) | outcome (CASKI) | Potency (Es-2) | Potency (HeLa) | Potency (Hek293T) | Potency (JEG-3) | Potency (OV90) | Potency (PA-1) | Potency (SKOV3) | Potency (Tov-21-G) | Potency (Tov112D)

CCC(C)C(=O)O[C@H]1C[C@](C)(O)[C@]23OC(C)(C)[C@H](C[C@H](OC(=O)c4ccccc4)[C@]2(COC(C)=O)[C@H]1OC(=O)C(C)CC)[C@H]3OC(C)=O (stereo partly specified)
inactive: Potency (C33A) | Potency (CAOV3) | outcome (CASKI) | Potency (Es-2) | Potency (HeLa) | Potency (Hek293T) | Potency (JEG-3) | Potency (OV90) | Potency (PA-1) | Potency (SKOV3) | Potency (Tov-21-G) | Potency (Tov112D)

O=C(c1c2ccccc2cc2ccccc12)N1CCC(N2CCC[C@@H](C(=O)N3CCOCC3)C2)CC1
inactive: Potency (C33A) | Potency (CAOV3) | outcome (CASKI) | Potency (Es-2) | Potency (HeLa) | Potency (Hek293T) | Potency (JEG-3) | Potency (OV90) | Potency (PA-1) | Potency (SKOV3) | Potency (Tov-21-G) | Potency (Tov112D)

CC1(C)CC[C@]2(C(=O)O)CC[C@]3(C)C(=CCC4[C@@]5(C)CC[C@H](O[C@@H]6O[C@H](C(=O)O)[C@@H](O)[C@H](O)[C@H]6O)C(C)(C)C5CC[C@]43C)C2C1 (stereo partly specified)
inactive: Potency (C33A) | Potency (CAOV3) | outcome (CASKI) | Potency (Es-2) | Potency (HeLa) | Potency (Hek293T) | Potency (JEG-3) | Potency (OV90) | Potency (PA-1) | Potency (SKOV3) | Potency (Tov-21-G) | Potency (Tov112D)

Nc1ncnc2c1ncn2[C@H]1O[C@@H](C(=O)N2CCN(CC(=O)Nc3cccc4c3CNC4=O)CC2)[C@H](O)[C@@H]1O
inactive: Potency (C33A) | Potency (CAOV3) | outcome (CASKI) | Potency (Es-2) | Potency (HeLa) | Potency (Hek293T) | Potency (JEG-3) | Potency (OV90) | Potency (PA-1) | Potency (SKOV3) | Potency (Tov-21-G) | Potency (Tov112D)
